Compound activity (PubChem BioAssay)
This is a sample that favours compounds with a hit; in the whole collection about 4.1% have one here.
UHRF1 binding: UHRF1 methylated DNA binding inhibitors, primary screen, counter-screen for MBD2 inhibitor project, biochemical, TR-FRET, human UHRF1, single concentration. actives 0.75% (n = 370,000). inhibition, % at 4.4 µM. UHRF1 binding to methylated oligo; in the data active = inhibition above about 21%;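 note: UHRF1 SRA domain binding a hemimethylated CpG hairpin DNA probe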
rCAG RNA binder: binders of r(CAG) RNA repeats, primary screen, biochemical, fluorescence; r(CAG) RNA repeat, TO-PRO-1 dye displacement fluorescence; inhibition, % at 3 µM; actives 1.3% (n = 370,000);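 active = inhibition above the plate cutoff, the mean of all test compounds on that plate plus 3 SD, cut at about 35% in these data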;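 note: higher means more dye released from RNA so lower well fluorescence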
ABHD5 PLIN5 PPI: ABHD5-PLIN5 interaction inhibitors, primary screen, cell lysate, split luciferase complementation, luminescence; Perilipin-5 (Homo sapiens) + 1-acylglycerol-3-phosphate O-acyltransferase ABHD5 (Homo …; Split G. princeps luciferase complementation, 4 h; inhibition, % at 4 µM; actives 0.78% (n = 360,000); AID 602281, 2012;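 active = inhibition above the mean inhibition across every tested compound plus 3 SD, cut at about 22% in these data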
PRMT1 inh: PRMT1 methyltransferase inhibitors, primary screen, biochemical, fluorescence polarization; recombinant PRMT1, activity-based probe fluorescence polarization; inhibition, % at 2.79 µM; AID 652257, 2013; actives 1.3% (n = 370,000);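 active = inhibition above about 21% made by adding two undisclosed values, limit read from the data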
Target sequence (Q99873 whole entry, looked up): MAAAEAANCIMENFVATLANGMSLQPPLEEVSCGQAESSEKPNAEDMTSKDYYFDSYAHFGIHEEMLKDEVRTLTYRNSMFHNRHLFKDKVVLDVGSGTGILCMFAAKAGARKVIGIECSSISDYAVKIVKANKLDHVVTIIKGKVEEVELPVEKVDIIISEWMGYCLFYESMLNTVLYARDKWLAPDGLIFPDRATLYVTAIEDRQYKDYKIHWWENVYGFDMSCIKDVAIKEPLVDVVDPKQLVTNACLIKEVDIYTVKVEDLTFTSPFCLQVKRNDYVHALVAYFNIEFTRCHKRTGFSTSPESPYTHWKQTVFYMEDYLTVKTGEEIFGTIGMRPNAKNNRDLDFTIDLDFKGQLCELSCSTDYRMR
LEDGF integ inh: blockers of LEDGF/p75-dependent integrase strand transfer – biochemical, TR-FRET, high throughput, primary screen | actives 0.64% (n = 370,000) | HIV-1 integrase (with human LEDGF/p75) | inhibition, % at 3.7 µM | TR-FRET IN-LEDGF/p75 DNA integration, Eu/Cy5 | AID 743269, 2014;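 active = inhibition above the screen-wide mean plus 3 SD, cut at about 13% in these data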;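 note: signal is the Cy5 over europium emission ratio at 671 and 618 nm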
MBD2 DNA inh: inhibitors of MBD2 binding to methylated DNA, primary screen, biochemical, TR-FRET, DNA-binding domain, human. inhibition, % at 4.4 µM. AID 686964, 2013. actives 0.31% (n = 370,000). MBD2 binding to methylated oligonucleotide; in the data active = inhibition above about 13%
IN multimer up: HIV-1 IN multimer formation enhancers, counter-screen for LEDGF/p75 integration inhibitor project, biochemical, TR-FRET. shares compounds with LEDGF integ inh. TR-FRET HIV-1 integrase multimerization. activation, % at 7.7 µM. actives 17% (n = 2,000); in the data active = activation above about 8.9%
TR-FRET interf: TR-FRET optical interference artefacts, confirmation, artefact control for LEDGF/p75-dependent integration inhibitor project, biochemical, HIV-1 IN multimerization; shares compounds with LEDGF integ inh; TR-FRET optical interference counterscreen; inhibition, % at 7.7 µM; 2,000 tested, under 10 active; AID 1053135, 2014;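 active = inhibition above the mean over all tested compounds plus 3 SD, which no compound reached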
IN-LEDGF confirm: inhibitors of HIV-1 IN-LEDGF/p75 DNA integration, confirmation, biochemical, TR-FRET. shares compounds with LEDGF integ inh. TR-FRET LEDGF/p75-dependent HIV-1 integration. inhibition, % at 3.7 µM. actives 36% (n = 2,000); in the data active = inhibition above about 14%
Each line names hits and unclear results; the compound was inactive in the other large screens (follow-up assays come after a bar, where shown).

COc1ccc(/C=C/S(=O)(=O)NCc2ccc(F)cc2)c(CNC(=O)OC(C)(C)C)c1	none (no result: ABHD5 PLIN5 PPI)
Cc1nnc(N/N=C/c2ccc(-c3ccc(Br)cc3)o2)n1N	LEDGF integ inh 49 | IN multimer up inactive | TR-FRET interf inactive | IN-LEDGF confirm inactive
CCN(Cc1ccccc1)c1ccc(N=Nc2nn(C)c(C)c2[N+](=O)[O-])cc1	none
COc1ccccc1/C=C\C(=O)NCC(=O)N/N=C/c1ccc(O)cc1O	LEDGF integ inh 16 | IN multimer up inactive | TR-FRET interf inactive | IN-LEDGF confirm inactive
CN(C)S(=O)(=O)c1ccc(C(=O)Nc2cc(=O)n(C)c(=O)n2C)cc1	LEDGF integ inh 44 | IN multimer up inactive | TR-FRET interf inactive | IN-LEDGF confirm inactive
CN(C)c1ccc(NC(=O)C2C3C=CC(C3)C2C(=O)O)cc1 (centres undefined)	UHRF1 binding 21, LEDGF integ inh 50 | IN multimer up inactive | TR-FRET interf inactive | IN-LEDGF confirm inactive
COc1cc(NC(C)=O)c2ncccc2c1NC(C)=O	none
O=C(NCCNCc1ccc(F)cc1)c1ccco1	LEDGF integ inh 22 | IN multimer up inactive | TR-FRET interf inactive | IN-LEDGF confirm inactive
CC1OC(Nc2cccc3ccccc23)C(O)C(O)C1O (centres undefined)	PRMT1 inh 29, LEDGF integ inh 36 | IN multimer up inactive | TR-FRET interf inactive | IN-LEDGF confirm inactive
Cc1nn(CCCC(=O)Nc2sc3c(c2C#N)CCC3)c(C)c1[N+](=O)[O-]	LEDGF integ inh 18 | IN multimer up inactive | TR-FRET interf inactive | IN-LEDGF confirm inactive
CN(C)c1ncnc2c1ncn2[C@H]1CN(Cc2cccnc2)C[C@@H](CO)O1	LEDGF integ inh 51.8 | IN multimer up inactive | TR-FRET interf inactive | IN-LEDGF confirm inactive
C=CCOc1ccc(/C=C\c2nc(O)c([N+](=O)[O-])c(=O)[nH]2)cc1OCC	none
COC(=O)[C@H]1C[C@@]2(C#N)c3ccccc3N(C(=O)OC(C)(C)C)[C@H]2N1C(=O)OC(C)(C)C	none (no result: ABHD5 PLIN5 PPI)
COC(=O)c1ccc(CN2C(=O)NC(CC(C)C)C2=O)cc1 (centres undefined)	UHRF1 binding 25, LEDGF integ inh 61 | IN multimer up inactive | TR-FRET interf inactive | IN-LEDGF confirm inactive
CC[C@@H](C)CN1C(=O)N[C@@H](c2ccccc2)C(C(C)=O)=C1C	LEDGF integ inh 18 | IN multimer up inactive | TR-FRET interf inactive | IN-LEDGF confirm 19
Cc1ccc(S(=O)(=O)n2ccc(-c3c(-c4ccc(F)cc4)noc3C)n2)cc1	none (no result: ABHD5 PLIN5 PPI)
CCOC(=O)c1ccc(NC2OC(=O)c3ccccc32)cc1 (centres undefined)	LEDGF integ inh 20 | IN multimer up inactive | TR-FRET interf inactive | IN-LEDGF confirm inactive
CC(=O)N(/N=C1\Sc2ccccc2C1=O)c1cccc(C)c1	LEDGF integ inh 22.2 | IN multimer up inactive | TR-FRET interf inactive | IN-LEDGF confirm 50.9
Cc1noc(C)c1NC(=O)Nc1ccc2c(c1)C(=O)N([C@@H](C)CO)C[C@@H](C)[C@H](CN(C)S(=O)(=O)c1ccc(F)cc1)OCCCC[C@H](C)O2	none (no result: rCAG RNA binder, ABHD5 PLIN5 PPI)
Cn1c(NC(=O)c2ccco2)cc(=O)n(C)c1=O	LEDGF integ inh 24 | IN multimer up inactive | TR-FRET interf inactive | IN-LEDGF confirm inactive
O=C(NCc1ccccc1Cl)C1CCCN(c2nc3ccccc3o2)C1 (centres undefined)	none (no result: ABHD5 PLIN5 PPI)
Nc1ccc(C(=O)OCC(=O)NC2CC2)cc1[N+](=O)[O-]	none
CCCC(=O)c1ccc2c(c1)OCCO2	none
Cc1cc(NC(=O)CSc2nnc(-c3ccncc3)n2Cc2ccccc2)n(-c2ccccc2)n1	LEDGF integ inh 70 | IN multimer up inactive | TR-FRET interf inactive | IN-LEDGF confirm inactive
Cc1ccccc1NC(=S)NNC(=O)c1csc2c1CCC(C)C2 (centres undefined)	LEDGF integ inh 51 | IN multimer up inactive | TR-FRET interf inactive | IN-LEDGF confirm inactive
O=C(CNc1nnnn1-c1ccccc1)N1CCCC1	none (no result: ABHD5 PLIN5 PPI)
O=[N+]([O-])c1cc2oc3c(c2c(C=NCc2ccccc2)c1O)CCCC3	LEDGF integ inh 25 | IN multimer up inactive | TR-FRET interf inactive | IN-LEDGF confirm 71
COc1cccc(CN2CCC2(C)C(=O)Nc2cccc3cccnc23)c1OC (centres undefined)	none
Clc1nssc1=Nc1ccccc1	none (no result: UHRF1 binding, rCAG RNA binder, PRMT1 inh, LEDGF integ inh, MBD2 DNA inh)
O=C(CCc1ccccc1)N[C@H]1[C@@H](OC(=O)c2cccnc2)CCC[C@@]12C(=O)N(Cc1ccccc1)c1ccccc12	none (no result: ABHD5 PLIN5 PPI)
CCOC(=O)CC[C@@H]1CC[C@]2(CCCN(Cc3nccs3)C2)O1	none (no result: ABHD5 PLIN5 PPI)
C[C@H]1C(C(=O)N(C)C2CCCCC2)=Cc2c(n(-c3ccc(F)cc3)c(=O)n2CCCOc2ccccc2)C=C1c1ccccc1	LEDGF integ inh 44 (no result: ABHD5 PLIN5 PPI) | IN multimer up inactive | TR-FRET interf inactive | IN-LEDGF confirm 17
N#CC1=C(N)Oc2cc(N)ccc2C1c1ccc(F)cc1 (centres undefined)	PRMT1 inh 23, LEDGF integ inh 23 | IN multimer up inactive | TR-FRET interf inactive | IN-LEDGF confirm inactive
O=C(Nc1ncc2c(n1)CC(c1ccco1)CC2=O)c1ccccc1 (centres undefined)	none
Nn1cnnc1N/N=C/c1ccccc1C(F)(F)F	LEDGF integ inh 47 | IN multimer up inactive | TR-FRET interf inactive | IN-LEDGF confirm inactive
CC(Cc1ccccc1)NC(=O)CN1C(=O)c2ccccc2S1(=O)=O (centres undefined)	LEDGF integ inh 82 | IN multimer up inactive | TR-FRET interf inactive | IN-LEDGF confirm inactive
CCC[C@H](/C=C/C(=O)OC(C)(C)C)Sc1ccc(OC)cc1	none (no result: ABHD5 PLIN5 PPI)
C#CCOCCOCCOCCNc1nc(N2CCN(C(=O)[C@H](CCC(=O)O)n3cc([C@@H](N)CCCCN)nn3)CC2)nc(N2CCN(C(=O)[C@H](CCC(=O)O)n3cc([C@@H](N)CCCCN)nn3)CC2)n1	none
CCOc1cccc(-c2cc(=O)[nH][nH]2)c1	LEDGF integ inh 29 | IN multimer up inactive | TR-FRET interf inactive | IN-LEDGF confirm inactive
CCOC(=O)C1=C(CC)Nc2ccccc2N=C1NC(=O)c1cc(S(=O)(=O)N(C)C)ccc1Cl	none
O=C(Cn1cnc2cc([N+](=O)[O-])ccc2c1=O)NC1CCS(=O)(=O)C1 (centres undefined)	LEDGF integ inh 20 | IN multimer up inactive | TR-FRET interf inactive | IN-LEDGF confirm inactive
